The results in this text go back to ChEMBL document CHEMBL4808148, “HDAC6 screening dataset using tau-based substrate in an enzymatic assay yields selective inhibitors and activators” (2021).

Out of some 5,600 compounds screened, about 390 (7%) showed an effect of 50% or more. The entries come from a sample that favours strong results as a whole.

The target in this experiment is T1, Protein deacetylase HDAC6 (Homo sapiens) (UniProt Q9UBN7).
T1 sequence (whole entry): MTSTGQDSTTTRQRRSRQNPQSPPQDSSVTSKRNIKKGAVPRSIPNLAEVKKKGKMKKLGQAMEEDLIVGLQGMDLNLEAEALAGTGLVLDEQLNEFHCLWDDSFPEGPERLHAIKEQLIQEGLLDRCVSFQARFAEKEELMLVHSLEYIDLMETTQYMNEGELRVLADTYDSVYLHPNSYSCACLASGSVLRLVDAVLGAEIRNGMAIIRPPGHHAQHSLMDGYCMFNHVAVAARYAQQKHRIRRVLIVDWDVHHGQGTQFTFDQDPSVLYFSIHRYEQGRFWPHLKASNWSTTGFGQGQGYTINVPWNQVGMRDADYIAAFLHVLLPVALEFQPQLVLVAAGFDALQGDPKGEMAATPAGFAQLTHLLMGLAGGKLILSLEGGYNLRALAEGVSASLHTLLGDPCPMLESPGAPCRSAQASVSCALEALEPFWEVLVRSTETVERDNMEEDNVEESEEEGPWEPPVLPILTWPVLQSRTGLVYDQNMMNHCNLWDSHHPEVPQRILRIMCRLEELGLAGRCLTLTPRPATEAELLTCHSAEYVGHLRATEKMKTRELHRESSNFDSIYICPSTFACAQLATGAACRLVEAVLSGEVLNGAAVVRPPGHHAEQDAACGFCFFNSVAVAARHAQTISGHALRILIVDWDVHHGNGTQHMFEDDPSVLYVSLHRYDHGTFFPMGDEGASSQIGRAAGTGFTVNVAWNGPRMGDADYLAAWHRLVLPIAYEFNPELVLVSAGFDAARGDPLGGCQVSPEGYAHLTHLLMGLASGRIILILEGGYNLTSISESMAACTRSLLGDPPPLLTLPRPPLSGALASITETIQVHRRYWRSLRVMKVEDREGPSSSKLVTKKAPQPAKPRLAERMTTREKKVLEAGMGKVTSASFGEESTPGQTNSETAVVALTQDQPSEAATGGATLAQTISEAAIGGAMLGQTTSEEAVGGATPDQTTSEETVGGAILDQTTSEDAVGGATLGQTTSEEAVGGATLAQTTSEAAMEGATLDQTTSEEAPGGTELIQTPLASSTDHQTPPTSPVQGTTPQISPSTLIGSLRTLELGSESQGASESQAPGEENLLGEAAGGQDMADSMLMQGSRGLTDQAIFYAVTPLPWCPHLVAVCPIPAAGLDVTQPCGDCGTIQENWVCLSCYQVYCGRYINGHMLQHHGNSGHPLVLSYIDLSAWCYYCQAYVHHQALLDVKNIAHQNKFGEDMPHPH
The conditions noted are these: at 10 µM.
A word on the inhibition: it is the relative decrease from the control value, in per cent. Turning to `O=C(/C=C/c1cccc(S(=O)(=O)Nc2ccccc2)c1)NO`, the inhibition turned out to be 102%. In the case of `COc1cc(OC)cc(C(=O)NNC(=O)Nc2cccc3ccccc23)c1`, the inhibition was determined as 9.39%.

In the case of `Cc1cc(C(=O)Nc2nc3cccc(Cl)c3n2[C@@H]2CCCCN(C(=O)/C=C/CN(C)C)C2)ccn1`, the inhibition was found to be -3.32%. The value for `CC1(C)Oc2ccc(C#N)cc2[C@@H](OC2=CC(=O)CC2)[C@@H]1O` was 3.84%; that for `NC(=O)[C@H]1CCS[C@@H]2C[C@]3(CCCN3C(=O)Cc3ccc(NC(=O)COc4ccc(Cl)cc4Cl)cc3)C(=O)N12` was 3.16%.

As to `CCCCCCCCCCCCCCCCCCO`, the inhibition was 10.8%. Then `O=C(NC1CCN(Cc2ccccc2)CC1)c1ccc(I)cc1`, with 21.3%; and `C[N+](C)(C)NCCC(=O)[O-]`, with 17.8%; and `Cc1onc(-c2c(Cl)cccc2Cl)c1C(=O)N[C@@H]1C(=O)N([C@@H](C(=O)O)C(C)(C)C)[C@@H]1S`, with -9.26%. Then `COc1cccc(OC)c1OCCNCC1COc2ccccc2O1` (stereo not drawn), with -6.9%; and `C=CCNC(=O)c1cc([N+](=O)[O-])cc2c(=O)[nH]c(Nc3ccc(Cl)c(Cl)c3)nc12`, with 17.8%. With `O=C(O)c1cc(-c2ccccc2)nc2ccccc12`, the inhibition is 16.3%.

In the case of `CC[C@@]1(O)C(=O)OCc2c1cc1n(c2=O)Cc2cc3c([N+](=O)[O-])cccc3nc2-1`, the inhibition was 11.9%. As for `CNC(=O)c1ccccc1Sc1ccc2c(/C=C/c3ccccn3)n[nH]c2c1`, the inhibition came out at 105%. Then `COC(=O)Nc1nc2cc(C(=O)c3ccc(F)cc3)ccc2[nH]1`, with 1.02%. The value for `CCC(C)(C)C(=O)C(=O)N1CCC[C@H]1C(=O)OCCCc1cccnc1` was -5.62%; that for `O=C1/C(=C/c2ccccc2)C(NC2CCCCC2)c2ccccc21` (stereo not drawn) was 8.83%. Then `N=C(N)NCCC[C@@H](N)C(=O)N[C@@H](CCCNC(=N)N)C(=O)N1CCC[C@H]1C(=O)N1C[C@H](O)C[C@H]1C(=O)NCC(=O)N[C@@H](Cc1cccs1)C(=O)N[C@@H](CO)C(=O)N1Cc2ccccc2C[C@@H]1C(=O)N1[C@H](C(=O)N[C@@H](CCCNC(=N)N)C(=O)O)C[C@@H]2CCCC[C@@H]21`, with 31.7%; and `C/N=C(/NC#N)NCCSCc1csc(NC(=N)N)n1`, with 4.88%. As for `CCCCOC(=O)c1cc2c(cn1)[nH]c1ccccc12`, the inhibition was 78.3%. In the case of `C#CC1(O)CC[C@H]2[C@@H]3CCC4=CC(=O)CC[C@@H]4[C@H]3CC[C@@]21CC` (stereo partly drawn), the inhibition was 41%. With `O=[N+]([O-])c1c(Nc2cc(F)cc(Cl)c2)ccc2nonc12`, the inhibition came out at 22.6%.

On to `COc1cc(N2CCC(N(C)C)CC2)ccc1Nc1ncc(Cl)c(Nc2ccccc2P(C)(C)=O)n1`, for which the inhibition is 3.02%.

Consider `CC(=O)NC[C@H]1CN(c2ccc(N3CCSCC3)c(F)c2)C(=O)O1`, for which the inhibition is 9.47%. Consider `N#Cc1ncccn1`, for which the inhibition is -1.21%. The value for `c1ccc2sc(SN3CCOCC3)nc2c1` was 58.2%; that for `Cc1cccc(/C=C/c2ccccc2)n1` was 100%; that for `O=c1oc2ccccc2c(O)c1Cc1c(O)c2ccccc2oc1=O` was -8.39%. The value for `CCOC(=O)COc1ccc2c(c1)C[C@@H](NC[C@H](O)c1cccc(Cl)c1)CC2` was 16.8%; that for `CCOc1ccc(-n2c(C(C)N(Cc3cccnc3)C(=O)Cc3ccc(F)c(C(F)(F)F)c3)nc3ncccc3c2=O)cc1` (racemic) was -3.08%; that for `COc1cccc(-c2ccc(NC(=O)C3=C(C(=O)O)CCC3)c(F)c2)c1` was 43.2%. The value for `c1ccc2c(c1)CCC[C@H]2Nc1nc2ccccc2[nH]1` was 96.9%. Take `O=c1[nH]cnc2nc[nH]c12`: the inhibition is 57.8%. The value for `COC(c1ccccc1)(c1ccccc1)[C@H](Oc1nc(C)cc(C)n1)C(=O)O` was -8.71%; that for `N#Cc1cccc(-c2nc(-c3cccnc3)no2)c1` was 19.8%.

In the case of `COc1ccc(Nc2ncnc3ccc(OC)cc23)cc1`, the inhibition came to 27.1%. Then `CC(=O)O[C@]1(C(C)=O)CC[C@H]2[C@@H]3CCC4=CC(=O)CCC4=C3[C@@H](c3ccc(N(C)C)cc3)C[C@@]21C`, with 7.8%.

`CCNC(=O)/C=C/c1cccc(Br)c1`: the inhibition is 54.9%. Turning to `O=C(O)c1cccnc1C(=O)O`, the inhibition came to -0.23%. The value for `O=C1Nc2ccccc2/C1=C1/Nc2ccccc2C1=O` was 60.6%; that for `Cc1nc2n(c(=O)c1CCN1CCC(c3noc4cc(F)ccc34)CC1)CCCC2O` (stereo not drawn) was -9.07%; that for `O=C1NC(=O)/C(=C/c2ccc3c(c2)OC(F)(F)O3)S1` was 0.87%. The value for `CCC(C)(C)c1ccc(CC(C)CN2C[C@@H](C)O[C@@H](C)C2)cc1` (stereo partly drawn) was -1.12%.
